{"source": "the antibiotic and cytotoxicity screens of Wong et al. (2023)", "note": "Screen size: about 39,000 compounds; about 3,300 (8.5%) were called active. The entries come from a sample that favours actives as a whole."}
{"tested_on": "HepG2", "assay": "cytotoxicity call (relative viability < 0.9)", "conditions": "10 µM"}
{"smiles": "COCC(=O)Nc1c(I)c(C(=O)NC[C@@H](O)CO)c(I)c(C(=O)N(C)C[C@@H](O)CO)c1I", "cytotoxicity call": "inactive"}
{"smiles": "C[C@@H]1CCCCO[C@@H](CN(C)Cc2ccc(Cl)c(Cl)c2)[C@@H](C)CN([C@@H](C)CO)C(=O)c2cc(NC(=O)CCC(F)(F)F)ccc2O1", "cytotoxicity call": "active"}
{"smiles": "C[C@@H]1CN([C@H](C)CO)C(=O)c2cc(NC(=O)Nc3ccc4c(c3)OCO4)ccc2O[C@@H]1CN(C)C(=O)Nc1cccc2ccccc12", "cytotoxicity call": "inactive"}
{"smiles": "C[C@H](CO)N1C[C@H](C)[C@H](CN(C)C(=O)Nc2cccc3ccccc23)Oc2ccc(NC(=O)Nc3ccc(C(F)(F)F)cc3)cc2C1=O", "cytotoxicity call": "inactive"}
{"smiles": "C[C@@H]1CCCCO[C@@H](CN(C)C(=O)c2ccccc2)[C@H](C)CN([C@H](C)CO)C(=O)c2cc(NC(=O)Nc3ccc(C(F)(F)F)cc3)ccc2O1", "cytotoxicity call": "inactive"}
{"smiles": "C[C@@H]1CN([C@H](C)CO)C(=O)c2cccc(NC(=O)C3CCOCC3)c2O[C@@H]1CN(C)S(=O)(=O)c1ccc(Cl)cc1", "cytotoxicity call": "inactive"}
{"smiles": "CC1=C(/C=C/C(C)=C/C=C/C(C)=C/C=C/C=C(C)/C=C/C=C(C)/C=C/C2=C(C)C(=O)[C@@H](O)CC2(C)C)C(C)(C)C[C@H](O)C1=O", "cytotoxicity call": "inactive"}
{"smiles": "C[C@H](CO)N1C[C@H](C)[C@@H](CN(C)Cc2ccc(Oc3ccccc3)cc2)Oc2ccc(NC(=O)CCCN(C)C)cc2CC1=O", "cytotoxicity call": "inactive"}
{"smiles": "C[C@H]1CN([C@@H](C)CO)C(=O)CCCn2nncc2CO[C@@H]1CN(C)C(=O)C1CC1", "cytotoxicity call": "inactive"}
{"smiles": "CO[C@@H]1CN(C)C(=O)c2cc(NC(=O)c3cc(C)on3)ccc2OC[C@@H](C)N(C(=O)C2CCC2)C[C@H]1C", "cytotoxicity call": "inactive"}
{"smiles": "C[C@H]1CN([C@@H](C)CO)S(=O)(=O)c2ccc(C#Cc3ccncc3)cc2O[C@H]1CN(C)C(=O)Nc1ccc2c(c1)OCO2", "cytotoxicity call": "active"}
{"smiles": "CC(O)(P(=O)(O)O)P(=O)(O)O", "cytotoxicity call": "inactive"}
{"smiles": "O=C1O[C@H](c2ccccc2)[C@H](c2ccccc2)N2[C@H]1[C@@H](C(=O)O)[C@]1(C(=O)Nc3ccc(C#CC4=CCCCC4)cc31)[C@H]2C1CCCCC1", "cytotoxicity call": "active"}
{"smiles": "CN(C)CC(=O)N[C@@H]1CC[C@H](CCNC(=O)C2CC2)O[C@H]1CO", "cytotoxicity call": "inactive"}
{"smiles": "CCNC(=O)c1csc(N)n1", "cytotoxicity call": "inactive"}
{"smiles": "O=S1(=O)CC[C@H](N[C@H]2CCS(=O)(=O)C2)C1", "cytotoxicity call": "inactive"}
{"smiles": "C=CCN1C(=O)[C@]2(O[C@H](CCO)[C@@H]([Si](C)(C)c3ccc(OC)cc3)[C@@H]2C)c2cc(N(C=O)c3ccccc3)ccc21", "cytotoxicity call": "active"}
{"smiles": "C[C@H](CO)N1C[C@H](C)[C@H](CN(C)C(=O)NC2CCCCC2)Oc2ccc(NC(=O)Nc3cccc4ccccc34)cc2C1=O", "cytotoxicity call": "inactive"}
{"smiles": "C[C@@H]1CCCCO[C@@H](CN(C)C(=O)Nc2ccc(F)cc2)[C@@H](C)CN([C@H](C)CO)C(=O)c2cc(NS(=O)(=O)c3ccc(Cl)cc3)ccc2O1", "cytotoxicity call": "inactive"}
{"smiles": "C[C@@H]1CCCCO[C@@H](CN(C)C)[C@@H](C)CN([C@H](C)CO)C(=O)c2cc(NS(=O)(=O)c3cn(C)cn3)ccc2O1", "cytotoxicity call": "inactive"}
{"smiles": "C[C@H](CO)N1C[C@H](C)[C@@H](CN(C)Cc2ccc3c(c2)OCO3)Oc2ccc(NC(=O)Nc3cccc4ccccc34)cc2C1=O", "cytotoxicity call": "inactive"}
{"smiles": "Cc1noc(C)c1S(=O)(=O)N(C)C[C@@H]1OCCCC[C@H](C)Oc2ccc(NC(=O)Nc3cccc4ccccc34)cc2C(=O)N([C@H](C)CO)C[C@@H]1C", "cytotoxicity call": "inactive"}
{"smiles": "COCCNC(=O)C[C@H]1C[C@@H]2c3cc(NC(=O)Nc4ccc(C(F)(F)F)cc4)ccc3O[C@@H]2[C@H](CO)O1", "cytotoxicity call": "inactive"}
{"smiles": "Cc1ccc(S(=O)(=O)Nc2ccc3c(c2)CC(=O)N([C@H](C)CO)C[C@@H](C)[C@@H](CN(C)Cc2ccc(C(F)(F)F)cc2)O3)cc1", "cytotoxicity call": "active"}
{"smiles": "CN(C)CC#Cc1ccc([C@@H]2[C@@H](CO)N3C(=O)CN(C(=O)c4cccnc4)C[C@H]23)cc1", "cytotoxicity call": "inactive"}
{"smiles": "O=C(N[C@@H](c1ccc(F)cc1)c1ccc2ccccc2n1)C1CCN(CCOc2ccc(F)cc2)CC1", "cytotoxicity call": "active"}
{"smiles": "Cc1ccccc1OC[C@@H](O)CO", "cytotoxicity call": "inactive"}
{"smiles": "C[C@H]1CN([C@@H](C)CO)C(=O)c2cc(C#CC3(O)CCCC3)cnc2O[C@@H]1CN(C)S(=O)(=O)c1ccccc1", "cytotoxicity call": "inactive"}
{"smiles": "C[C@H](CO)N1C[C@H](C)[C@@H](CN(C)S(=O)(=O)c2cn(C)cn2)OCCCC[C@H](C)Oc2ccc(NS(C)(=O)=O)cc2C1=O", "cytotoxicity call": "inactive"}
{"smiles": "O=C(C[C@H]1C[C@@H]2c3cc(NC(=O)NC4CCCC4)ccc3O[C@@H]2[C@H](CO)O1)NCc1ccc(-c2ccccc2)cc1", "cytotoxicity call": "active"}
{"smiles": "C[C@@H](O)C#Cc1cnc2c(c1)C(=O)N([C@@H](C)CO)C[C@H](C)[C@@H](CN(C)C(=O)CN1CCOCC1)O2", "cytotoxicity call": "inactive"}
{"smiles": "Cc1noc(C)c1S(=O)(=O)Nc1ccc2c(c1)C(=O)N([C@@H](C)CO)C[C@H](C)[C@@H](CN(C)Cc1ccc(Cl)c(Cl)c1)OCCCC[C@H](C)O2", "cytotoxicity call": "inactive"}
{"smiles": "C[C@H](CO)N1C[C@H](C)[C@H](CN(C)Cc2ccc(-c3ccccc3)cc2)Oc2c(NC(=O)c3ccc(-c4nccs4)cc3)cccc2C1=O", "cytotoxicity call": "inactive"}
{"smiles": "C[C@@H]1CN([C@@H](C)CO)C(=O)c2cccc(NS(=O)(=O)c3ccccc3)c2O[C@@H]1CN(C)Cc1ccncc1", "cytotoxicity call": "inactive"}
{"smiles": "C[C@@H]1CN([C@H](C)CO)S(=O)(=O)c2ccc(C#CC3(O)CCCC3)cc2O[C@@H]1CN(C)C(=O)c1ccccc1", "cytotoxicity call": "inactive"}
{"smiles": "C[C@H](CO)N1C[C@H](C)[C@@H](CN(C)S(=O)(=O)c2ccc(Cl)cc2)Oc2c(NC(=O)Nc3cccc4ccccc34)cccc2C1=O", "cytotoxicity call": "active"}
{"smiles": "O=C1c2ccccc2[C@@]2(Cc3ccccc3N(C3CC3)C2=O)[C@H](c2ccc(CO)cc2)N1Cc1ccccc1", "cytotoxicity call": "active"}
{"smiles": "Cc1noc(C)c1NC(=O)Nc1ccc2c(c1)C(=O)N([C@H](C)CO)C[C@@H](C)[C@H](CN(C)Cc1ccccc1)OCCCC[C@H](C)O2", "cytotoxicity call": "inactive"}
{"smiles": "C[C@H]1CN([C@@H](C)CO)C(=O)Cc2cc(NC(=O)Nc3ccc(F)cc3)ccc2O[C@@H]1CN(C)C(=O)Nc1ccc(C(F)(F)F)cc1", "cytotoxicity call": "inactive"}
{"smiles": "C[C@H]1CN([C@@H](C)CO)C(=O)CCCn2cc(nn2)CO[C@H]1CN(C)C(=O)Nc1cccc(Oc2ccccn2)c1", "cytotoxicity call": "inactive"}
{"smiles": "COc1ccc(NC(=O)N(C)C[C@@H]2OCCCC[C@H](C)Oc3ccc(NC(=O)C4CCCCC4)cc3C(=O)N([C@@H](C)CO)C[C@@H]2C)cc1", "cytotoxicity call": "inactive"}
{"smiles": "CC(O)(P(=O)([O-])O)P(=O)([O-])O.[Na+].[Na+]", "cytotoxicity call": "inactive"}
{"smiles": "C[C@H]1CCCCO[C@H](CN(C)C(=O)c2ccccc2)[C@@H](C)CN([C@@H](C)CO)C(=O)c2cc(NC(=O)CCC(F)(F)F)ccc2O1", "cytotoxicity call": "inactive"}
{"smiles": "C[C@H](CO)N1C[C@H](C)[C@@H](CN(C)Cc2ccc(-c3ccccc3)cc2)Oc2ccc(NS(=O)(=O)c3ccccc3)cc2CC1=O", "cytotoxicity call": "inactive"}
{"smiles": "OC[C@H]1O[C@@H](O[C@H]2[C@H](O)[C@@H](O)[C@@H](O)O[C@@H]2CO)[C@H](O)[C@@H](O)[C@@H]1O", "cytotoxicity call": "inactive"}
{"smiles": "Cc1noc(C)c1S(=O)(=O)N(C)C[C@H]1Oc2ccc(NC(=O)NC3CCCCC3)cc2CC(=O)N([C@H](C)CO)C[C@H]1C", "cytotoxicity call": "inactive"}
{"smiles": "O=C1NC(=O)[C@@]2(CC[C@H](C(=O)O)C2)N1", "cytotoxicity call": "inactive"}
{"smiles": "COc1cc2c(cc1O)[C@H](c1ccc(CN3CCCC3)cc1)N(Cc1cc3c(cc1Br)OCO3)CC2", "cytotoxicity call": "inactive"}
{"smiles": "C[C@H]1CN([C@@H](C)CO)S(=O)(=O)c2ccc(-c3ccc(C(=O)N(C)C)cc3)cc2O[C@@H]1CN(C)C(=O)C1CCC1", "cytotoxicity call": "inactive"}
{"smiles": "COc1ccc(S(=O)(=O)N(C)C[C@@H]2OCCCC[C@H](C)Oc3ccc(NS(=O)(=O)c4ccc(Cl)cc4)cc3C(=O)N([C@H](C)CO)C[C@H]2C)cc1", "cytotoxicity call": "active"}
